Assay results reported in PubChem BioAssay (EPA / NIEHS).
The source made the active and inactive calls. Rule for the calls: active = hit-call score of the fitted dose curve at least 0.9, where 1 is the maximum; inactive = score below 0.9.

How the values were obtained:
[1] = target: Paired box protein Pax-6 (Homo sapiens) (UniProt P26367); test: ATG_Pax6_CIS: Attagene CIS-FACTORIAL HepG2 Assay for human Paired Box 6 (PAX6) (AID 2282956); details: HepG2 CIS-FACTORIAL PAX6 reporter transcription, RNA readout; actives raise or lower the signal
Summary of the method: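 After twenty-four hours of chemical exposure, transfected HepG2 cells are harvested for RNA. Cis-promoter reporter transcripts are amplified, fluorescently labelled and sized by capillary electrophoresis, with gain and loss of signal scored against DMSO.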

[2] = ATG_PXRE_CIS: Attagene CIS-FACTORIAL HepG2 Assay for human Pregnane X Receptor Element (PXRE) (AID 2282957); details: HepG2 Attagene CIS-FACTORIAL PXRE reporter, mRNA; actives raise or lower the signal
Summary of the method: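 Transiently transfected HepG2 cells were dosed and incubated for 24 h. RNA was then isolated, DNase-treated, reverse-transcribed and reporter sequences amplified. Labeled, HpaI-digested fragments were quantified by capillary electrophoresis against DMSO.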

[3] = ATG_PPRE_CIS: Attagene CIS-FACTORIAL HepG2 Assay for human Peroxisome Proliferator-activated Response Element (PPRE) (AID 2282958); details: HepG2 PPRE cis-element reporter, Attagene transcription factor profiling; actives raise or lower the signal
Summary of the method: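 HepG2 cells transiently transfected with multiplexed cis-element reporter units measure endogenous transcription factor activity. After 24 h compound exposure, reporter mRNA is quantified by RT-PCR, 6-FAM labeling, HpaI digestion and capillary electrophoresis; bidirectional fits are made against DMSO baseline.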

[4] = ATG_RORE_CIS: Attagene CIS-FACTORIAL HepG2 Assay for human RAR-related Orphan Receptor Element (RORE) (AID 2282959); details: HepG2 Attagene cis-factorial RORE reporter, mRNA; actives raise or lower the signal
Summary of the method: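 HepG2 cells transiently transfected with multiple cis-element reporter transcription units, exposed to chemical for 24 h. Reporter mRNA quantified by RT-PCR, 6-FAM primer-extension labeling, HpaI digestion and capillary electrophoresis; bidirectional fit versus DMSO baseline.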

[5] = ATG_Sox_CIS: Attagene CIS-FACTORIAL HepG2 Assay for human SRY-box transcription factor (SOX) (AID 2282960); details: HepG2 Attagene cis-factorial SOX reporter, mRNA; actives raise or lower the signal
Summary of the method: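 HepG2 cells transiently transfected with cis-element-driven multiple reporter transcription units, dosed 24 h; reporter mRNA measured by RT-PCR, FAM labelling, HpaI digestion and capillary electrophoresis. Bidirectional fit versus DMSO baseline.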

[6] = target: Transcription factor Sp1 (Homo sapiens) (UniProt P08047); test: ATG_Sp1_CIS: Attagene CIS-FACTORIAL HepG2 Assay for human Specificity Protein 1 (Sp1) (AID 2282961); details: HepG2 Sp1 cis-reporter transcription, actives raise or lower the signal
Summary of the method: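 HepG2 cells transiently transfected with multiple reporter transcription units driven by cis-regulatory elements; Sp1-responsive reporter mRNA measured 24 h after dosing by RT-PCR and capillary electrophoresis fluorescence, fitted bidirectionally against DMSO baseline.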

[7] = ATG_SREBP_CIS: Attagene CIS-FACTORIAL HepG2 Assay for human Sterol Regulatory Element Binding (SREBP) (AID 2282962); details: HepG2 Attagene cis-factorial SREBP reporter, mRNA; actives raise or lower the signal
Summary of the method: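 Twenty-four hours after chemical dosing of transfected HepG2 cultures, reporter RNA was converted to cDNA, amplified, end-labelled with 6-FAM and resolved by capillary electrophoresis. Responses were fitted relative to DMSO.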

[8] = target: Signal transducer and activator of transcription 3 (Homo sapiens) (UniProt P40763); test: ATG_STAT3_CIS: Attagene CIS-FACTORIAL HepG2 Assay for human Signal Transducer and Activator of Transcription 3 (STAT3) (AID 2282963); details: HepG2, Attagene cis-factorial STAT3 reporter transcription; actives raise or lower the signal
Summary of the method: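 Values derive from bidirectional fits relative to DMSO of reporter mRNA levels, measured by RT-PCR with capillary electrophoresis, in HepG2 cells carrying transiently transfected cis-regulated reporter units and exposed 24 h.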

[9] = ATG_TA_CIS: Attagene CIS-FACTORIAL HepG2 Assay for human TA Basal Promoter (AID 2282964); details: HepG2 Attagene CIS-factorial TA basal promoter reporter; actives raise or lower the signal
Summary of the method: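 Transient MRTU transfection of HepG2 preceded 24 h compound exposure. Reporter mRNA levels were then read by RT-PCR with capillary electrophoresis, and this background-control endpoint was fitted bidirectionally to DMSO.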

[10] = ATG_TCF_b_cat_CIS: Attagene CIS-FACTORIAL HepG2 Assay for human T-Cell-Factor with beta-catenin (TCF/b-cat) (AID 2282965); details: HepG2 TCF/beta-catenin cis-reporter transcription, actives raise or lower the signal
Summary of the method: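 HepG2 cells transiently transfected with cis-promoter-driven multiplexed reporter units; reporter mRNA measured 24 h after dosing by RT-PCR, FAM labelling, HpaI digestion and capillary electrophoresis. Bidirectional fitting relative to DMSO baseline.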

Measured: AC50

Signal transducer and activator of transcription 3 (Homo sapiens), sequence (P40763 whole entry, looked up): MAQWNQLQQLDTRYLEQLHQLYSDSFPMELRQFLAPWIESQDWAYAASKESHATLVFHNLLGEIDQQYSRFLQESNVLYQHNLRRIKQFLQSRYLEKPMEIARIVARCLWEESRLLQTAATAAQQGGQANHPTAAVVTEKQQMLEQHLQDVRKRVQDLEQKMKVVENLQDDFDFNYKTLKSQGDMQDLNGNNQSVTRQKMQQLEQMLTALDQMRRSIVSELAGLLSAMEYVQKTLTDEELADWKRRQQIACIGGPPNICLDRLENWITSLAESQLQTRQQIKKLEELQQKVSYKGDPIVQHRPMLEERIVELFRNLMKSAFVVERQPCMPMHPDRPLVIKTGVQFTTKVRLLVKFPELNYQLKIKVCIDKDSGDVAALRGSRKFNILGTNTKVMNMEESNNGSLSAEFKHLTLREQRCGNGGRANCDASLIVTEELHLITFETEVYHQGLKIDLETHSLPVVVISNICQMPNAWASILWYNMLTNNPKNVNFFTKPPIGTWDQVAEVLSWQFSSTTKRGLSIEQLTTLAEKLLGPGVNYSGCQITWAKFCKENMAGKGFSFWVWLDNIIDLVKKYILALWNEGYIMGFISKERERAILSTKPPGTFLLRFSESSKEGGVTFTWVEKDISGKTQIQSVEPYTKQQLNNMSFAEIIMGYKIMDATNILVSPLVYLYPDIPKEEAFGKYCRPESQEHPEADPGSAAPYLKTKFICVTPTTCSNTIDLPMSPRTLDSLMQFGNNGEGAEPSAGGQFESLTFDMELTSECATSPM
Transcription factor Sp1 (Homo sapiens), sequence (P08047 whole entry, looked up): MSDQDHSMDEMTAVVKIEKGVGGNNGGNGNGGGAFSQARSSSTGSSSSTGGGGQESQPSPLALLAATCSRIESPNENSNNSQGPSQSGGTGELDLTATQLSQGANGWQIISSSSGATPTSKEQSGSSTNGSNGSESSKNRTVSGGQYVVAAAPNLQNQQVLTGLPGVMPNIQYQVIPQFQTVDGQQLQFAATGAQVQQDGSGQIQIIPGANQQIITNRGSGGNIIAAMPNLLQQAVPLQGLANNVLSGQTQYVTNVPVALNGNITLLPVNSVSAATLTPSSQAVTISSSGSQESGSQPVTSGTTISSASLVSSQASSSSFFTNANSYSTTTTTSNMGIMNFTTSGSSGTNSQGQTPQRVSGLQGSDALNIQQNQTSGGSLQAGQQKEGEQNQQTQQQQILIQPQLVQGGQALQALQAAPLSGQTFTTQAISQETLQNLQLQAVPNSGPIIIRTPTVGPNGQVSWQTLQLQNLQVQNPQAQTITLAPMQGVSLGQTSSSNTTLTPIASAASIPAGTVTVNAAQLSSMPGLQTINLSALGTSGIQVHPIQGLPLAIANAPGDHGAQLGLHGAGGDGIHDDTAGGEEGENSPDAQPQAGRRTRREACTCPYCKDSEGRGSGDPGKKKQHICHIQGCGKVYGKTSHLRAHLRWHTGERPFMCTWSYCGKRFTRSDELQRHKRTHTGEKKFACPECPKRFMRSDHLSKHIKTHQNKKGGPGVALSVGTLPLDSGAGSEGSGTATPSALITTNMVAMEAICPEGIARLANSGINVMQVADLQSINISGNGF
Paired box protein Pax-6 (Homo sapiens), sequence (P26367 whole entry, looked up): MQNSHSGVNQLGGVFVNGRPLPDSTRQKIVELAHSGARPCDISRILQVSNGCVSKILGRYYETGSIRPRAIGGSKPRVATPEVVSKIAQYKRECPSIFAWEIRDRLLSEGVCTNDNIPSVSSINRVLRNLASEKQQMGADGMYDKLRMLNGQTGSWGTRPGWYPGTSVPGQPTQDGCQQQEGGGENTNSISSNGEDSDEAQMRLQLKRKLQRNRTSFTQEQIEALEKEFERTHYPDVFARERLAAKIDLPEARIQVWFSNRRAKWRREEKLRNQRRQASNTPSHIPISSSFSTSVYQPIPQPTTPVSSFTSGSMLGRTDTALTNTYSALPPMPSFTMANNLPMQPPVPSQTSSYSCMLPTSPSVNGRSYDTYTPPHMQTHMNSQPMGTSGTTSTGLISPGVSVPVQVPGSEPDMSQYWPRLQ

O=C(O)c1c(Cl)ccc2cc(Cl)cnc12
inactive: all assays above

CCOP(=O)(OCC)Oc1nc(Cl)c(Cl)cc1Cl
active: [2] 45.7 µM | [3] 29.9 µM | [7] 15.6 µM
inactive: all other assays above

CCC(C)n1c(=O)[nH]c(C)c(Br)c1=O (configuration not stated)
active: [2] 50 µM
not listed: [3]
inactive: all other assays above

CC(C)NC(=O)N1CC(=O)N(c2cc(Cl)cc(Cl)c2)C1=O
active: [2] 5.44 µM | [3] 23.2 µM
inactive: all other assays above

Cc1ccc(N=CN(C)C=Nc2ccc(C)cc2C)c(C)c1
not listed: [3]
inactive: all other assays above

COc1ccc(-c2ccccc2)cc1NNC(=O)OC(C)C
active: [2] 3.69 µM | [7] 15.2 µM
not listed: [3]
inactive: all other assays above

CC(C)N1C(=O)c2ccccc2NS1(=O)=O
active: [2] 12.1 µM | [7] 50 µM
inactive: all other assays above

Nc1c(Cl)c(F)nc(OCC(=O)O)c1Cl
active: [2] 50 µM
not listed: [3]
inactive: all other assays above

CCCC(=NOCC)C1=C(O)CC(CC(C)SCC)CC1=O (configuration not stated)
active: [2] 29.5 µM
inactive: all other assays above

O=P(O)(O)CCCl
inactive: all assays above

Cn1c(-c2ccccc2)cc(-c2ccccc2)[n+]1C
not listed: [3]
inactive: all other assays above

CN/C(=N\[N+](=O)[O-])NCc1cnc(Cl)s1
not listed: [3]
inactive: all other assays above

CC(C)Nc1nc(Cl)nc(NC(C)C)n1
active: [2] 15.3 µM
not listed: [4]
inactive: all other assays above

CCCN(CC)CC1COC2(CCC(C(C)(C)C)CC2)O1 (configuration not stated)
active: [1] 21.9 µM | [2] 13.5 µM | [4] 18.1 µM | [5] 35.5 µM | [7] 24.5 µM | [8] 86.3 µM
inactive: [6] | [9] | [10]

CCOc1nc(F)cc2nc(S(=O)(=O)Nc3c(Cl)cccc3Cl)nn12
active: [2] 10.1 µM
inactive: all other assays above

CCOP(=S)(OCC)Oc1nc(Cl)n(C(C)C)n1
active: [2] 0.655 µM | [7] 5.98 µM
not listed: [3]
inactive: all other assays above

CCNC(=O)NC(=O)C(C#N)=NOC
inactive: all assays above

CNC(=O)N(C)c1nnc(C(C)(C)C)s1
active: [2] 50 µM
inactive: all other assays above

COc1cc(OC)nc(NC(=O)NS(=O)(=O)c2ncccc2OCC(F)(F)F)n1
active: [2] 63 µM
inactive: all other assays above

CC1(C)CCC(=Cc2ccc(Cl)cc2)C1(O)Cn1cncn1 (configuration not stated)
active: [2] 3.16 µM | [3] 29.7 µM | [7] 15 µM
inactive: all other assays above

CCCCOCN(C(=O)CCl)c1c(CC)cccc1CC
active: [2] 0.265 µM
not listed: [4]
inactive: all other assays above

CCSC(=O)N1CCCCCC1
active: [2] 15.9 µM
inactive: all other assays above

C=CCOC(=O)C(C)(C)OC(=O)c1cc(-n2c(=O)cc(C(F)(F)F)n(C)c2=O)ccc1Cl
active: [2] 1.49 µM
inactive: all other assays above

COc1cc(Cl)c(OC)cc1Cl
active: [2] 50 µM
not listed: [3] | [4]
inactive: all other assays above

CS(=O)(=O)c1cc(C(F)(F)F)ccc1C(=O)c1cnoc1C1CC1
active: [2] 40.2 µM
inactive: all other assays above

COP(=O)(OC)O/C(C)=C/C(=O)N(C)C
active: [2] 68.5 µM
inactive: all other assays above

COC(=O)NS(=O)(=O)c1ccc(N)cc1
active: [2] 19.9 µM
inactive: all other assays above

O=C1C2CC=CCC2C(=O)N1SC(Cl)(Cl)Cl (configuration not stated)
not listed: [4]
inactive: all other assays above

CC1(C)C(C=C(Cl)Cl)C1C(=O)OC(C#N)c1cccc(Oc2ccccc2)c1 (configuration not stated)
active: [2] 2.32 µM
not listed: [3]
inactive: all other assays above

CC1(C)CON(Cc2ccccc2Cl)C1=O
active: [2] 14.8 µM | [3] 50 µM | [4] 13.4 µM
inactive: all other assays above

CNC(=O)Oc1cccc2ccccc12
active: [2] 37.9 µM
not listed: [3]
inactive: all other assays above

CCOc1cc(C(C)(C)C)ccc1C1COC(c2c(F)cccc2F)=N1 (configuration not stated)
active: [2] 0.593 µM
inactive: all other assays above

CC(C)=CC1C(C(=O)OCc2coc(Cc3ccccc3)c2)C1(C)C (configuration not stated)
active: [2] 5.63 µM | [3] 11.2 µM
inactive: all other assays above

Cc1c(COC(=O)[C@@H]2[C@H](/C=C(\Cl)C(F)(F)F)C2(C)C)cccc1-c1ccccc1
active: [2] 2.31 µM
inactive: all other assays above

OC(c1ccc(Cl)cc1)(c1ccc(Cl)cc1)C(Cl)(Cl)Cl
active: [2] 2.86 µM
not listed: [4]
inactive: all other assays above

Clc1cccc(C(Cl)(Cl)Cl)n1
active: [2] 48.7 µM
not listed: [3]
inactive: all other assays above

CCNP(=S)(OC)O/C(C)=C/C(=O)OC(C)C (configuration not stated)
active: [2] 2.6 µM | [7] 16.3 µM
not listed: [3]
inactive: all other assays above
